The results in this text go back to ChEMBL document CHEMBL3433997, “St. Jude Leishmania screening dataset” (2016).

The target in the first assay is Solute carrier family 2, facilitated glucose transporter member 1 (Homo sapiens) (UniProt P11166). The experiment in a line: ST_JUDE_LEISH: Cytotoxicity at 2uM final concentration against transgenic Leishmania Mexicana promastigotes LmGLUT1 that are glucose transport deficient and complemented with the human glucose transporter GLUT1. Activity is measured by DNA content using SYBR green in vitro. It counts as functional.
Chain of Solute carrier family 2, facilitated glucose transporter member 1 (Homo sapiens) (P11166 whole entry): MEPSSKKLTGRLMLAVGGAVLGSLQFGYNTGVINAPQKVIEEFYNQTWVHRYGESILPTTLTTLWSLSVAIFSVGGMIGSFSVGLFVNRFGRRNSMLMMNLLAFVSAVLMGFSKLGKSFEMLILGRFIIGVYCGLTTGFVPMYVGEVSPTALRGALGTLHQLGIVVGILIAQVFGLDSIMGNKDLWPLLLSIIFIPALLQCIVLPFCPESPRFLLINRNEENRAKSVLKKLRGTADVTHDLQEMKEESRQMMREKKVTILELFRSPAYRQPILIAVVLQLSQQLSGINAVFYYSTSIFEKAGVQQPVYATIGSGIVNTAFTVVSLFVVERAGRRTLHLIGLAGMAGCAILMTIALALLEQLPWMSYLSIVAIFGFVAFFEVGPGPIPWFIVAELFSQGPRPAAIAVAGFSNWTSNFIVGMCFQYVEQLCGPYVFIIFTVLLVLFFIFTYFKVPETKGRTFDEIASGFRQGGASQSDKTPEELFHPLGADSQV
The term inhibition denotes the drop in the measured response relative to a control, in per cent. Consider `Cc1ccccc1C1CCN(c2ccc(C(=O)NC3CC3)cn2)CC1`, for which the inhibition was -0.44%.

On to `O=C(Cc1c[nH]cn1)Nc1cccc(-c2cccc(-c3nc4cc(C(F)(F)F)ccc4[nH]3)c2)c1`, for which the inhibition is 9.44%. Still for that read-out and setting: the value for `CCOC(=O)c1ccc(N=C2SC(=Cc3cc(Br)ccc3O)C(=O)N2C)cc1` was 3.33%. The same measure, in the same setting: the same measure for `CCCCN(CCCC)Cc1cc(Nc2ccnc3cc(Cl)ccc23)ccc1O`: 4.85%. For the compound `COc1ccc(C2C(C(=O)Nc3ccc4c(c3)OCO4)c3cc(OC)c(OC)cc3C(=O)N2C)cc1` (centres undefined), the inhibition came out at 2.12%.

Regarding `CCOc1ccc(-c2n[nH]c(C(F)(F)F)c2-c2ccccc2OC)c(O)c1`, the inhibition came out at 2.44%.

Consider `CC(C)c1ccc(-c2nc3cc(Cl)cnc3[nH]2)cc1`, for which the inhibition is 3.03%.

Take `CC(C)CCNc1nc(NCc2ccccc2)c2cc(O)ccc2n1`: the inhibition stood at 5.89%.

For the compound `CC(C)(C)OC(=O)NCc1ccc(Nc2nnc(-c3ccc(OCC(=O)NC[C@@H]4CC[C@H]5C[C@@H]4C5(C)C)c([N+](=O)[O-])c3)o2)cc1`, the inhibition was 2.01%.

`CC(=O)Nc1nc(C(=O)Nc2cccc(-c3ccc(-c4nc5ccccc5[nH]4)cc3)c2)cs1`: the inhibition turned out to be 13%.

Turning to `Cc1noc(C)c1-c1cccc(CNCc2ccc(-c3ccc(-c4nc5ccccc5[nH]4)s3)cc2)c1`, the inhibition came to 1.82%. On to `COc1cc2c(cc1OC)C(C(=O)c1ccccc1)=NCC2`, for which the inhibition was found to be 1.66%. As to `Cc1ccc(NC(=O)Nc2ccc(Cl)cc2)cc1-c1ccc(C(=O)Nc2ccncc2)cc1`, the inhibition is 2.15%. Take `C=CCN1C(=O)C(=Cc2cc(Br)ccc2O)SC1=Nc1ccccc1`: the inhibition was determined as 8.65%.

Regarding `CN1CCN(C(C(=O)NCc2cc(Cl)cc(Cl)c2)c2ccc(NC(=O)Nc3ccccc3)cc2)CC1` (centres undefined), the inhibition was determined as 2.24%. As to `O=C(Nc1ccc(N2CCN(C(=O)/C=C/c3ccccc3)CC2)c(Cl)c1)c1ccc([N+](=O)[O-])o1`, the inhibition is 58.5%. As for `CC(C)Nc1cc(C(=O)N[C@@H](Cc2ccccc2)[C@H](O)CNC2CCOCC2)c(F)c(N2CCCCS2(=O)=O)c1`, the inhibition was 6.75%. As to `Oc1cc(-c2nc(C3(CNCc4ccc(Cl)cc4)CCCCC3)[nH]c2-c2ccncc2)ccc1Cl`, the inhibition came to 4.11%. Regarding `O=C(Nc1ccc(-c2ccccc2)s1)N[C@H]1CCN(Cc2ccc(OCCCN3CCCCC3)cc2)C1`, the inhibition was found to be 0.93%.

Consider `COc1ccc2nc(-c3cc(-c4ccc(NC(=O)C(C)C)cc4)cnc3N)[nH]c2c1`, for which the inhibition is 20.8%. On the same count and under the same terms, the value for `COc1ccc(Nc2ncc3c(-c4cccc(NC(=O)CC(C)C)c4)c[nH]c3n2)cc1OC` was 7.31%. Turning to `CC1CCCC(Nc2noc(-c3sccc3Br)n2)C1` (centres undefined), the inhibition is -0.93%. On the same count and under the same terms, the value for `Fc1ccc(-c2cncc(Nc3ccncc3)n2)cc1` was 6.02%; that for `Cc1cc(=O)c(C2CCC(c3ccc(Cl)cc3)CC2)c(C)[nH]1` (centres undefined) was 2.3%.

A further assay deals with Hexose transporter 1 (Plasmodium falciparum) (UniProt O97467). The experiment in a line: ST_JUDE_LEISH: Cytotoxicity at 2uM final concentration against transgenic Leishmania Mexicana promastigotes LmPfHT that are glucose transport deficient and complemented with the Plasmodium falciparum hexose transporter. Activity is measured by DNA content using SYBR green in vitro. The assay is classed as functional.
For `CC1(C)N=C(N)N=C(N)N1c1cccc(Cl)c1`, the inhibition was -0.19%. `COc1c(C2CCN(CCCCNC(=O)c3ccc(-c4ccc(Cl)cc4)cn3)CC2)ccc2c1CCCC2`: the inhibition was -0.19%. Take `CC(CNC(=O)[C@H]1CNCCN1C(=O)CCCc1ccccc1)c1ccccc1` (some centres undefined): the inhibition was -1.25%.

Take `CC1(C)NC(N)=NC(=N)N1OCc1nc(N)nc(Nc2ccccc2)n1`: the inhibition stood at 5.4%.

As for `C[C@H](NC(=O)c1c(CN2CCN(C(=O)C(C)(C)C)CC2)c(-c2cccs2)nc2ccccc12)C1CCCCC1`, the inhibition is 5.13%. `C=CCNC(CCCCC)c1ccc(OCCOc2ccc(C(CCCCC)NCC=C)cc2)cc1` (centres undefined): the inhibition came to 11.9%. Still for that read-out and setting: the same measure for `Cc1cc(NC(=O)c2cccs2)ccc1OC1CCN(Cc2ccccc2)C1` (centres undefined): -0.44%. On the same count and under the same terms, the value for `C=CCNC(=O)C(C)c1ccc2cc(OC)ccc2c1` (centres undefined) was 0.77%; that for `COc1ccc(CC2(c3ccc(F)cc3)N=C(N)N(CCCc3ccccc3)C2=O)cc1` (centres undefined) was 5.5%.

Regarding `CCCN(CCC)S(=O)(=O)c1ccc(C(=O)N2CCC(C(=O)OCC)CC2)cc1`, the inhibition was 5.73%. The same measure, in the same setting: the same measure for `CC(C)=CCc1c(-c2ccc(O)cc2O)oc2c3c(cc(O)c2c1=O)OC(C)(C)C=C3`: 4.6%.

In the case of `O=[N+]([O-])c1ccc(Nc2nc(N/N=C/c3cc(Cl)cc(Cl)c3O)nc(Nc3ccccc3)n2)cc1`, the inhibition was 2.61%.

For the compound `O=C(Nc1ccc([N+](=O)[O-])cc1Br)c1cc2ccccc2nc1Cl`, the inhibition turned out to be 8.73%. On the same count and under the same terms, the same measure for `CNC(=O)c1cnc(Nc2ccc(N3CCN(C)CC3)cc2)nc1Nc1cccc(OC)c1`: 2.74%; for `Cc1nc2sccn2c1C(=O)NCCc1ccccc1Cl`: 1.15%. Still for that read-out and setting: the same measure for `CCOC(=O)N1CCN(CCCCCNc2cc(C)nc(NC(=N)Nc3ccc(Cl)cc3)n2)CC1`: 8.05%; for `Cc1ccccc1C1CCN(c2ccc(C(=O)NC3CC3)cn2)CC1`: 1.26%; for `O=C(Cc1c[nH]cn1)Nc1cccc(-c2cccc(-c3nc4cc(C(F)(F)F)ccc4[nH]3)c2)c1`: 12.1%. Same read-out and setting: the same measure for `CCOC(=O)c1ccc(N=C2SC(=Cc3cc(Br)ccc3O)C(=O)N2C)cc1`: 1.81%; for `CCCCN(CCCC)Cc1cc(Nc2ccnc3cc(Cl)ccc23)ccc1O`: 8.01%. In the case of `COc1ccc(C2C(C(=O)Nc3ccc4c(c3)OCO4)c3cc(OC)c(OC)cc3C(=O)N2C)cc1` (centres undefined), the inhibition was 1.73%. The same measure, in the same setting: the value for `CCOc1ccc(-c2n[nH]c(C(F)(F)F)c2-c2ccccc2OC)c(O)c1` was 1.89%; that for `CC(C)c1ccc(-c2nc3cc(Cl)cnc3[nH]2)cc1` was 3.85%. `CC(C)CCNc1nc(NCc2ccccc2)c2cc(O)ccc2n1`: the inhibition is 5.74%.

Take `CC(C)(C)OC(=O)NCc1ccc(Nc2nnc(-c3ccc(OCC(=O)NC[C@@H]4CC[C@H]5C[C@@H]4C5(C)C)c([N+](=O)[O-])c3)o2)cc1`: the inhibition came to 2.91%.

With `CC(=O)Nc1nc(C(=O)Nc2cccc(-c3ccc(-c4nc5ccccc5[nH]4)cc3)c2)cs1`, the inhibition came out at 11.8%. Same read-out and setting: the value for `Cc1noc(C)c1-c1cccc(CNCc2ccc(-c3ccc(-c4nc5ccccc5[nH]4)s3)cc2)c1` was 1.38%.

Turning to `COc1cc2c(cc1OC)C(C(=O)c1ccccc1)=NCC2`, the inhibition is 2.92%. `Cc1ccc(NC(=O)Nc2ccc(Cl)cc2)cc1-c1ccc(C(=O)Nc2ccncc2)cc1`: the inhibition was 1.58%. Same read-out and setting: the value for `C=CCN1C(=O)C(=Cc2cc(Br)ccc2O)SC1=Nc1ccccc1` was 6.8%. On the same count and under the same terms, the value for `CN1CCN(C(C(=O)NCc2cc(Cl)cc(Cl)c2)c2ccc(NC(=O)Nc3ccccc3)cc2)CC1` (centres undefined) was 1.94%; that for `O=C(Nc1ccc(N2CCN(C(=O)/C=C/c3ccccc3)CC2)c(Cl)c1)c1ccc([N+](=O)[O-])o1` was 68%; that for `CC(C)Nc1cc(C(=O)N[C@@H](Cc2ccccc2)[C@H](O)CNC2CCOCC2)c(F)c(N2CCCCS2(=O)=O)c1` was 5.16%.

In the case of `Oc1cc(-c2nc(C3(CNCc4ccc(Cl)cc4)CCCCC3)[nH]c2-c2ccncc2)ccc1Cl`, the inhibition is 5.35%. On the same count and under the same terms, the same measure for `O=C(Nc1ccc(-c2ccccc2)s1)N[C@H]1CCN(Cc2ccc(OCCCN3CCCCC3)cc2)C1`: 1.34%. For `COc1ccc2nc(-c3cc(-c4ccc(NC(=O)C(C)C)cc4)cnc3N)[nH]c2c1`, the inhibition came out at 40.7%. Still for that read-out and setting: the same measure for `COc1ccc(Nc2ncc3c(-c4cccc(NC(=O)CC(C)C)c4)c[nH]c3n2)cc1OC`: 8.48%; for `CC1CCCC(Nc2noc(-c3sccc3Br)n2)C1` (centres undefined): 0.6%; for `Fc1ccc(-c2cncc(Nc3ccncc3)n2)cc1`: 7.91%. On the same count and under the same terms, the value for `Cc1cc(=O)c(C2CCC(c3ccc(Cl)cc3)CC2)c(C)[nH]1` (centres undefined) was 2.51%.
